# Values joined by “and” are separate entries in the source; they are usually repeats but may differ in a detail not shown here. Identical values can stand only once. Active and inactive are the calls of the source. Unless noted, no stated cut-off is given here; in the data, active means inhibition above about 80%; inactive means the rest.
# Experiments:
# [1] = LFS_MB_2R medulloblastoma cell growth inhibition, synergistic combos for chromothripsis tumors, cisplatin combos (AID 1671457); details: LFS_MB_2R medulloblastoma cells, stronger effect = higher value;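 further: cells exposed to compound for four days before readout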
# [2] = UWB1.289_BRCA1 ovarian cancer growth, cell-based, BGB or cisplatin combinations (AID 1671459); details: UWB1.289 BRCA1 ovarian carcinoma, drug combinations, stronger effect = higher value
# [3] = human astrocyte viability loss, single and combined drugs, cytotoxicity control for chromothriptic childhood tumor combination screen, cell-based, BGB or cisplatin IC20 combos (AID 1671460); details: Human astrocytes, drug combinations, stronger effect = higher value;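 further: cells exposed to compounds for 96 hours before viability readout; 0% = vehicle and 100% = killing control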
# [4] = modifiers of HSF1 nuclear foci, imaging, Selleck Cancer Library (AID 1347162; in the data active means plate-normalised HSF1 focus index below about 0.46); details: human cells, at 10 µM; SSMD: measured here: HSF1 foci SSMD mean; cell count: measured here: cell number; plate-normalised HSF1 focus index: stronger effect = lower value
# [5] = phospholipid biosynthesis inhibitors in animal cells, primary screen, cell-based, LOPAC library, screen 4 (AID 1347384; call rule not given here); details: phospholipid biosynthesis inhibition screen, at 10 µM
# [6] = hESC survival regulators, cell-based (AID 493140; call rule not given here;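 further: cells exposed to compounds for four days before counting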); details: human embryonic stem cell survival screen; stronger effect = higher value
# [7] = liver-stage malaria parasite growth inhibition, primary screen, cell-based, HepG2, luciferase luminescence, HepG2 viability (AID 624349; in the data active means parasite load remaining mostly below about 12%, no sharp cut-off; inactive means mostly above about 10%;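 further: 100% = mean of DMSO negative control wells on the same plate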); details: P. berghei liver stage in HepG2, luciferase luminescence, concentration not given here; parasite load remaining: stronger effect = lower value; viability: measured here: HepG2 viability without parasites
# [8] = circadian clock period modulators, cell-based, LOPAC library, luminescence reporter (AID 2774; call rule not given here;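 further: values are relative to mean of DMSO wells on each plate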); details: circadian reporter cells, at 7 µM, actives lie on both sides
# [9] = tested on: Hepatitis C virus NS3 helicase; test: HCV NS3 helicase inhibitors, primary screen, biochemical, fluorescence polarization, LOPAC1280 library (AID 687035; in the data active means inhibition above about 37%); details: Purified HCV NS3 helicase, Cy5-dT15 ssDNA binding fluorescence polarization; stronger effect = higher value; concentration not given here
# [10] = Cy5 fluorescence quenching or enhancement artefacts, artefact control for HCV NS3 helicase inhibitor project, biochemical, LOPAC1280 (AID 687037; call rule not given here); details: Cy5-DNA-NS3h complex fluorescence interference counterscreen
# [11] = viability rescue of complex I mutant cybrids, primary screen, cell-based, galactose medium, ATP luminescence (AID 1645843;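 active means z-score of at least 1.8 in each of two replicates, scored against plate mean and spread of sample wells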;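 further: positive z means more ATP and so rescue of galactose-driven cybrid death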); details: complex I mutant cybrid cells, 72 h, stronger effect = higher value
# [12] = kinase inhibitors against Plasmodium liver-stage infection, cell-based, known kinase inhibitor set, luminescence, hepatoma host viability (AID 624392; call rule not given here;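 further: infected cells incubated roughly two days before readout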); details: Plasmodium liver stage in hepatoma cells, luciferase luminescence, concentration not given here; liver cell % of control: measured here: host liver cell viability; parasite % of control: stronger effect = lower value
# [13] = measured here: combination with cisplatin, at 0.5 µM
# [14] = measured here: combination with cisplatin, at 5 µM
# [15] = BGB combination, concentration series, at 5 µM
# [16] = cisplatin combination, concentration series, at 5 µM
# [17] = measured here: combo with BGB IC20, at 0.5 µM
# [18] = measured here: combo with cisplatin IC20, at 0.5 µM
smiles,measurement,setting,value
N=C1CCCN1Cc1[nH]c(=O)[nH]c(=O)c1Cl,inhibition,[1]; at 0.5 µM,-11.5% (inactive)
same,inhibition,[1]; [13],-21.1%
same,inhibition,[1]; [14],-54.2%
same,inhibition,[2]; [15],3.78%
same,inhibition,[2]; at 0.5 µM,4.18% (inactive)
same,inhibition,[2]; [16],25.3%
same,inhibition,[3]; at 0.5 µM,0.72% (inactive)
same,inhibition,[3]; [17],12.6%
same,inhibition,[3]; [18],-10.8%
CN(NC(=O)CC(=O)NN(C)C(=S)c1ccccc1)C(=S)c1ccccc1,SSMD,[4],2.56
same,cell count,[4],6990
same,plate-normalised HSF1 focus index,[4],1.13 (inactive)
Cc1nnc(C(C)C)n1C1CC2CCC(C1)N2CC[C@H](NC(=O)C1CCC(F)(F)CC1)c1ccccc1 (stereo partly drawn),SSMD,[4],0.747
same,cell count,[4],6250
same,plate-normalised HSF1 focus index,[4],1.04 (inactive)
same,outcome,[5],inactive
COc1ccc(S(=O)(=O)N(CCO)c2ccccc2CN(C)C/C=C/c2ccc(Cl)cc2)cc1,survival,[6],106 (inactive)
same,parasite load remaining,[7],32.7% (inactive)
same,viability,[7],64.7%
C=C1[C@H](CO)[C@@H](O)C[C@@H]1n1cnc2c(=O)[nH]c(N)nc21,inhibition,[1]; at 0.5 µM,-6.88% (inactive)
same,inhibition,[1]; [13],-11.9%
same,inhibition,[1]; [14],-13.1%
same,inhibition,[2]; [15],-20.8%
same,inhibition,[2]; at 0.5 µM,-14% (inactive)
same,inhibition,[2]; [16],-7.68%
same,inhibition,[3]; at 0.5 µM,-13.6% (inactive)
same,inhibition,[3]; [17],-16.4%
same,inhibition,[3]; [18],-16.1%
CCCc1c(OCCCOc2ccc(OCC(=O)O)cc2)ccc(C(C)=O)c1O,period change,[8],-0.235 h (inactive)
same,inhibition,[9],-1% (inactive)
same,fluorescence ratio (interference),[10],1 (inactive)
same,outcome,[5],inactive
same,z-score,[11],1.51 (inactive)
CCN1CCN(Cc2ccc(NC(=O)c3ccc(C)c(NC(=O)c4cncc(-c5cccs5)c4)c3)cc2C(F)(F)F)CC1,liver cell % of control,[12],83.9%
same,parasite % of control,[12],74.7% (inactive)
CC(=O)Nc1ccc(C(=O)Nc2ccccc2N)cc1,inhibition,[1]; at 0.5 µM,-12.7% (inactive)
same,inhibition,[1]; [13],-6.43%
same,inhibition,[1]; [14],50.6%
same,inhibition,[2]; [15],68.5%
same,inhibition,[2]; at 0.5 µM,-2% (inactive)
same,inhibition,[2]; [16],75.2%
same,inhibition,[3]; at 0.5 µM,17% (inactive)
same,inhibition,[3]; [17],9.55%
same,inhibition,[3]; [18],26.2%
CC(=O)[C@]1(N)Cc2c(O)c3c(c(O)c2[C@@H](O[C@H]2C[C@H](O)[C@H](O)CO2)C1)C(=O)c1ccccc1C3=O,inhibition,[1]; at 0.5 µM,-4.05% (inactive)
same,inhibition,[1]; [13],-9.33%
same,inhibition,[1]; [14],67%
same,inhibition,[2]; [15],117%
same,inhibition,[2]; at 0.5 µM,13% (inactive)
same,inhibition,[2]; [16],128%
same,inhibition,[3]; at 0.5 µM,25.7% (inactive)
same,inhibition,[3]; [17],27.9%
same,inhibition,[3]; [18],27.1%
COc1cc(Nc2ncc(F)c(Nc3ccc4c(n3)NC(=O)C(C)(C)O4)n2)cc(OC)c1OC,SSMD,[4],2.8
same,cell count,[4],7530
same,plate-normalised HSF1 focus index,[4],1.18 (inactive)
CN(C)C/C=C/C(=O)Nc1ccc(C(=O)Nc2cccc(Nc3ncc(Cl)c(-c4c[nH]c5ccccc45)n3)c2)cc1,inhibition,[1]; at 0.5 µM,75.5% (inactive)
same,inhibition,[1]; [13],68.1%
same,inhibition,[1]; [14],91.1%
same,inhibition,[2]; [15],79.9%
same,inhibition,[2]; at 0.5 µM,84.7% (active)
same,inhibition,[2]; [16],86.1%
same,inhibition,[3]; at 0.5 µM,87.2% (active)
same,inhibition,[3]; [17],86.5%
same,inhibition,[3]; [18],83.8%
NC1CCC(N[C@@H]2C[C@H]2c2ccccc2)CC1 (stereo partly drawn),inhibition,[1]; at 0.5 µM,-35.8% (inactive)
same,inhibition,[1]; [13],-40%
same,inhibition,[1]; [14],-27.2%
same,inhibition,[2]; [15],-9.67%
same,inhibition,[2]; at 0.5 µM,0.86% (inactive)
same,inhibition,[2]; [16],21.2%
same,inhibition,[3]; at 0.5 µM,11.2% (inactive)
same,inhibition,[3]; [17],8.8%
same,inhibition,[3]; [18],10.6%
COc1ccc(C(=O)C2CCN(CC(=O)N(Cc3nc4c(c(=O)[nH]3)COCC4)CC3CC3)CC2)cc1,inhibition,[1]; at 0.5 µM,-24% (inactive)
same,inhibition,[1]; [13],-29.2%
same,inhibition,[1]; [14],-37.9%
same,inhibition,[2]; [15],1.7%
same,inhibition,[2]; at 0.5 µM,-0.47% (inactive)
same,inhibition,[2]; [16],18.5%
same,inhibition,[3]; at 0.5 µM,48.9% (inactive)
same,inhibition,[3]; [17],45.3%
same,inhibition,[3]; [18],49.7%
c1ccc2c(-c3cnn4cc(-c5ccc(N6CCNCC6)cc5)cnc34)ccnc2c1,SSMD,[4],-18.9
same,cell count,[4],2900
same,plate-normalised HSF1 focus index,[4],0.0271 (active)
CN(CCOc1ccc(C[C@H](Nc2ccccc2C(=O)c2ccccc2)C(=O)O)cc1)c1ccccn1,period change,[8],0.085 h (inactive)
COc1cc(/C=C(\C#N)C(=O)Nc2nnc(C(F)(F)F)s2)ccc1OCc1ccc(C(F)(F)F)cc1C(F)(F)F,inhibition,[9],-5% (inactive)
same,fluorescence ratio (interference),[10],1 (inactive)
same,outcome,[5],inactive
same,z-score,[11],0.35 (inactive)
O=C(NOCC(O)CO)c1ccc(F)c(F)c1Nc1ccc(I)cc1F (stereo not drawn),liver cell % of control,[12],81.2% and 75.1% and 63.7%
same,parasite % of control,[12],153% (inactive) and 268% (inactive) and 132% (inactive)

# From PubChem BioAssay
